IL1B secr inh – qHTS for Inhibitors of Inflammasome Signaling: IL-1-beta AlphaLISA Primary Screen; THP-1 LPS/ATP IL-1B secretion, AlphaLISA, 16 h; hits give low values; activity change, % at 57.5 µM; 4.7% of 360,000 active; in the data active means activity change below about -50%; inconclusive means mostly about -30% to -49%
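Secreted IL-1B measured by AlphaLISA bead assay after 16 h compound exposure of THP-1 cells; compounds (final up to 57.5 uM) added 1 h before LPS (250 ng/mL) and ATP (1.25 mM) stimulation; lower signal means less secretion.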
DT40 TDP1 no CPT – qHTS for Inhibitors of human tyrosyl-DNA phosphodiesterase 1 (TDP1): qHTS in cells in absence of CPT; DT40 Tdp1-/- hTDP1 cells, no CPT, ATP luminescence, 48 h; AID 686978, 2013; Potency, µM (doses to about 46.2 µM), for the others: at the top dose activity change, negative = growth inhibition, usual class: inhibitors; 15% of 420,000 active; further: potency means the concentration at half of the fitted maximal effect; nearly all actives have a fitted effect of over 55% in size
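Readout: luminescence from CellTiter-Glo after 30 min in the dark at RT. Cells: DT40 Tdp1-/- with stable hTDP1, 400/well. Exposure: compounds alone, ≥48 hr, 37 °C.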
DT40 TDP1 CPT – qHTS for Inhibitors of human tyrosyl-DNA phosphodiesterase 1 (TDP1): qHTS in cells in presence of CPT | Potency, µM (doses to about 46.2 µM), without a hit: top-dose activity change, negative = growth inhibition, hits mostly inhibitors | chicken DT40 Tdp1-/-;hTDP1 cells + 20 nM CPT, ATP luminescence, 48 h | 12% of 420,000 active; further: potency means the concentration at half of the fitted maximal effect; nearly all actives have a fitted effect of over 55% in size
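Chicken DT40 Tdp1-/- cells complemented with human TDP1, 400 cells/well, exposed to compounds plus 20 nM camptothecin for at least 48 h at 37 C; viability read as ATP content by CellTiter-Glo luminescence.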
ELG1 DNA repair – qHTS screen for small molecules that inhibit ELG1-dependent DNA repair in human embryonic kidney (HEK293T) cells expressing luciferase-tagged ELG1; HEK293T ELG1-luciferase reporter, luminescence, 16 h; DNA damage induced by 5-fluorouridine; Potency, µM (doses to about 46.1 µM), for inactives: top-dose activity change, negative = inhibition, actives largely listed as inhibitors; 2.3% of 330,000 active; AID 504467, 2011; further: potency means the concentration at half of the fitted maximal effect; nearly all actives have a fitted effect of over 55% in size
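HEK293T cells expressing luciferase-tagged ELG1 (2,000/well) received 5-Fluorouridine plus compound or DMSO for 16 hr at 37 °C. Luciferase was read by ONE-Glo luminescence after 30 min at room temperature.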
VP16 counter – VP16 counterscreen qHTS for inhibitors of ROR gamma transcriptional activity; 3.5% of 310,000 active; Potency, µM (titrated, usually from 53.6 µM), for the others: top-dose activity, negative = inhibition, usual class: inhibitors; Drosophila S2 Gal4-VP16 UAS-luciferase, luminescence, 20 h; AID 2546, 2010;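 further: Gal4-VP16 expression switched on by copper sulfate through the metallothionein promoter; potency means the concentration at half of the fitted maximal effect; nearly all actives have a fitted effect of over 50% in size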
RORgamma inh – qHTS for inhibitors of ROR gamma transcriptional activity | Potency, µM (top dose mostly 53.6 µM), for inactives: top-dose activity change, negative = inhibition, most hits filed as inhibitors | Nuclear receptor ROR-gamma (Mus musculus), P51450 | Drosophila S2 Gal4-RORgamma UAS-luciferase reporter, 20 h | 5.4% of 310,000 active; further: potency means the concentration at half of the fitted maximal effect; nearly all actives have a fitted effect of over 60% in size
Target sequence (P51450 whole entry, looked up, the tested form may be a part): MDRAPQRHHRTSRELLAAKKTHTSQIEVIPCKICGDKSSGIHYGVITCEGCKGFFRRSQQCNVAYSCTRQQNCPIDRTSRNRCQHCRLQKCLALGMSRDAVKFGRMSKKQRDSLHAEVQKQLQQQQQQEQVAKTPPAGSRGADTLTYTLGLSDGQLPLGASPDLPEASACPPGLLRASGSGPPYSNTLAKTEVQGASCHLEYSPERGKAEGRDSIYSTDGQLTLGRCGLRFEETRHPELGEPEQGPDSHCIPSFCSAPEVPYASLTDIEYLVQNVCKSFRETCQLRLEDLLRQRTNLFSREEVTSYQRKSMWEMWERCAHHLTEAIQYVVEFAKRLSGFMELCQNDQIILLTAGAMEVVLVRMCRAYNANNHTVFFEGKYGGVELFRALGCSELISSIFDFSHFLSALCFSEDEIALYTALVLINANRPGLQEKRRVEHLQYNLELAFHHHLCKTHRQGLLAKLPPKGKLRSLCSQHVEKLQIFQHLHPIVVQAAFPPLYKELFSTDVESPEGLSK
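Drosophila Schneider cells stably carrying a metallothionein-driven Gal4 DBD–ROR gamma fusion and a UAS-Photinus luciferase reporter were exposed to compound for 1 hr, then induced with copper sulfate (700 uM final) for 20 hr at ambient temperature before luminescence reading.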
* marks the source's active call; other numbers are inactive results; i = inactive; ? = inconclusive; . = not tested or not shown. An excerpt weighted towards active compounds, which were near 21% of everything screened. Unless noted, the call rests on the fitted dose curve; in most records, active means well fitted curve in the direction sought with a large enough effect; inconclusive means small, poorly fitted or top-dose-only effect, or another doubt; inactive means no such curve, though single readings can be large; an effect the other way counts as inactive or inconclusive. On the % scale 0 is the no-effect control and ±100 the full control effect.

SMILES	IL1B secr inh	DT40 TDP1 no CPT	DT40 TDP1 CPT	ELG1 DNA repair	VP16 counter	RORgamma inh
CCC(=O)OC1=C(C(C)=O)N(Cc2ccccc2)S(=O)(=O)c2ccccc21	.	?	18.4µM*	.	.	.
Cc1ccc2c(c1)N(CCCC(=O)Nc1cccc(C(F)(F)F)c1)C(=O)CO2	-12.2	16.4µM*	?	-24.8%	6.2%	15.1%
Cc1ccc(C)c(C(O)c2ncc(-c3ccccc3)[nH]2)c1 (stereo not given)	-14.2	-28.8%	?	.	.	.
CC1(C)CC(=O)C(C=Nc2ccc3c(c2)OCO3)=C(O)C1	1.2	-10.2%	-26.4%	?	-4.1%	17.6%
Cc1ccc(N2CCN(c3ccc(C)cc3)C2c2cccnc2)cc1	-86.2*	?	23.1µM*	-1.8%	12.6%	6.0%
Cc1cc(NC(=O)CSc2nc3cc(Cl)ccc3o2)no1	46.3	2.59µM*	4.61µM*	4.8%	-22.1%	12.6µM*
Cc1cc(N2CCCC2=O)ccc1S(=O)(=O)NCCOc1ccccc1	20.0	14.6µM*	18.4µM*	?	?	-43.5%
O=C(NCCc1cccs1)C1CC(c2cccc([N+](=O)[O-])c2)=NO1 (stereo not given)	8.6	-2.3%	-4.0%	1.6%	-6.0%	?
FC(F)(F)c1cc(-c2ccco2)nc(-n2cnc3ccccc32)n1	33.9	-16.6%	-12.8%	9.9%	5.0%	-12.7%
COc1ccc(OCc2nc(-c3ccc(OC)c(OC)c3)no2)cc1	.	?	16.4µM*	.	.	.
COc1ccc(C)cc1NC(=O)C(=O)NCc1ccncc1	-2.9	-13.3%	-10.5%	-0.4%	-5.8%	-7.6%
Cc1cccc(-n2cc(CN3CCCN(C=O)CC3)c(-c3cccc(F)c3)n2)c1	-11.0	?	?	-14.3%	26.8%	13.9%
COC(=O)c1cccc(Cn2c(Cl)c(/C=N/NC(=O)c3ccco3)sc2=O)c1	?	9.2µM*	?	-13.2%	-4.6%	?
O=C(NCCN1CCCC1)c1ccccc1Cl	0.5	0.3%	-10.8%	8.8%	-7.3%	-15.0%
CC(=O)Nc1ccc(S(=O)(=O)N[C@@H](C)C(=O)OCC(=O)c2ccc(Br)s2)cc1	14.2	-22.2%	-8.2%	.	.	.
COc1cccc(CNC(=O)CCCn2ccc3cc(S(=O)(=O)N4CCCC4)ccc32)c1	1.3	?	?	23.1µM*	2.0%	22.1%
Cn1c(/C(C#N)=C/c2ccncc2)nc2ccccc21	-52.3*	20.6µM*	?	0.2%	-24.0%	-15.5%
CCOC(=O)c1cnc2ccccc2c1NCCc1ccc(OC)c(OC)c1	-14.3	10.3µM*	16.4µM*	?	-3.6%	-42.2%
COc1cc(NC(=O)CN2CCN(CC(=O)Nc3ccc(F)cc3)CC2)cc(OC)c1	.	-19.9%	-27.5%	.	.	.
NC(=O)Cn1cc(/C=N\NS(=O)(=O)c2ccc(F)cc2)c2ccccc21	i	23.1µM*	-3.0%	9.9%	-7.4%	28.5%
COc1ccc2[nH]c(C)c(CCNC(=S)Nc3ccc(C)cc3)c2c1	-25.7	?	18.4µM*	?	-3.8%	15.7%
CCC(=O)Nc1cccc(NC(=O)c2cccc([N+](=O)[O-])c2C)c1	2.9	23.1µM*	?	23.1µM*	?	33.6%
CCn1cc(C(=O)OCC(=O)Nc2cc(Cl)ccc2C)c(=O)c2ccc(C)nc21	.	-6.6%	-20.5%	.	.	.
COc1ccccc1N(O)C1CC(=O)N(c2ccc(Br)cc2)C1=O (stereo not given)	-0.8	?	18.4µM*	3.1%	2.2%	-35.0%
COc1ccc(CNC(=O)CCCN2C(=O)COc3ccc(C)cc32)cc1	.	-19.0%	?	.	.	.
